An excerpt weighted towards active compounds, which were near 3% of everything screened.
ROMK mod – ROMK potassium channel modulators, primary screen, cell-based, thallium flux, MLSMR library; B-score at 10 µM; Tet-inducible ROMK, thallium flux fluorescence; actives lie on both sides; actives 2% (n = 130,000); ATP-sensitive inward rectifier potassium channel 1 (Homo sapiens), P48048;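 active = signal ratio slope over the read window, or its plate-corrected B-score, at least 3 SD from the plate mean, either direction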;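 note: B-score of the F/F0 ratio slope over 7 to 12 s after thallium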
Target sequence (P48048 whole entry, looked up): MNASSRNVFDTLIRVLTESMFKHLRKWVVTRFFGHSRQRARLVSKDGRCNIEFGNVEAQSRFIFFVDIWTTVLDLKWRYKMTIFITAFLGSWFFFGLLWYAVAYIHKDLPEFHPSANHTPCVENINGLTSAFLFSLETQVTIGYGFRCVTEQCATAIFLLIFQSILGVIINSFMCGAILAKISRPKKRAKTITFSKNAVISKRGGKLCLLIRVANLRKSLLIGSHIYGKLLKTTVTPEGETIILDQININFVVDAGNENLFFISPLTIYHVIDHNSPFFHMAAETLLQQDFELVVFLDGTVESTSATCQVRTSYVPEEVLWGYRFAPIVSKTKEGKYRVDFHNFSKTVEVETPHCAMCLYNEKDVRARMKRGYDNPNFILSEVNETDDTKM
sdo1 growth – growth rescue of sdo1-depleted yeast, primary screen, S. cerevisiae, bone marrow failure model; S. cerevisiae sdo1-depleted JHY4D growth rescue, OD600 30 h; active compounds read high; pdr5 snq2 efflux-pump mutant strain; z-score at 10 µM; actives 0.21% (n = 140,000);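 active = z-score above 3 at both the 24 hr and the 30 hr optical density reads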;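 note: z-score against mean and SD of all compound wells on the same plate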
INS promoter inh – inhibitors of insulin promoter-driven GFP, primary screen, imaging, TRM-6 cells (human fetal islet line), eGFP reporter, cell count; reporter expression induced with tamoxifen; actives 0.9% (n = 130,000); inhibition, % at 2 µM; AID 1273, 2008;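 active = inhibition above the mean plus 3 SD, with well images judged a real hit on visual review, cut at about 60% in these data, passing the limit was not always enough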
Measles CPE – compounds protecting cells from measles virus cytopathic effect, primary screen, measles RdRp inhibitor project, single point, MLSMR library, absorbance. AID 841, 2007. Measles virus-infected cells, CPE protection. protection (pct of control), % at 4 µM. actives 1.5% (n = 140,000); in the data active = protection mostly above about 24%, no sharp cut-off; inactive = mostly below about 26%
Numbers without * were called inactive; . = no result shown.

SMILES	ROMK mod	sdo1 growth	INS promoter inh	Measles CPE
CCCn1c(N)c(Br)c(=O)[nH]c1=O	.	0.02	.	45*
CSc1nc2c(c(=O)n1-c1ccc(F)cc1)SCC2	.	-0.32	-47	44*
CCOC(=O)c1c(C)[nH]c(C)c1C(=O)COC(=O)c1ccc(S(=O)(=O)N(CC)CC)cc1	.	-0.21	6	51*
CCOC(=O)C1=NN(C(=O)c2ccc(C)cc2)C(O)(c2ccc(Cl)cc2)C1 (configuration not stated)	2.8*	-1.2	-29	5
Cc1cc(-c2ccccc2C(=O)O)on1	.	0.14	.	19
CC(C)C(=O)c1cc2c(cc1NC(=O)c1ccccc1)OCCO2	.	-0.8	89*	5
CC1CC=C2C(C#N)=C(N)C(C#N)(C#N)C(c3cccs3)C2C1 (configuration not stated)	.	-1.6	-29	5
O=C(NCc1ccco1)C(c1cccs1)N(C(=O)C1COc2ccccc2O1)c1cccc(O)c1 (configuration not stated)	-7.2*	0.1	.	6
CCCOc1ccc(N2C(=O)CC(SCc3nc4ccccc4[nH]3)C2=O)cc1 (configuration not stated)	0.24	.	.	.
O=C1Nc2cc(Cl)c(Cl)cc2N(O)N1c1ccc(Cl)c(Cl)c1	.	0.81	20	8
O=c1[nH]c(-[n+]2ccccc2)c(/C=N/N=C(\[O-])c2ccccc2)s1	0.43	.	.	.
Cc1ccc(-n2c(C)cc(C(=O)COC(=O)C3=NNC(=O)CC3)c2C)cc1	1.1	-0.11	8	29*
Clc1ccc(-n2nnnc2-c2ccccc2)cc1	-1	0.31	.	52*
O=C(CNC(=O)c1ccccc1F)OC(C(=O)Nc1cc(C(F)(F)F)ccc1Cl)c1ccccc1 (configuration not stated)	-0.5	-1.1	11	1
COc1cccc(-c2nnc3n2N=C(C(C)(C)C)CS3)c1	0.36	0.41	.	5
Cc1ccc(S(=O)(=O)Cn2nnnc2C(CC(C)C)N2CCN(C)CC2)cc1 (configuration not stated)	0.29	.	.	.
CN(C)/C=N/c1c(C#N)cnn1-c1ccccc1	0.082	0.89	.	12
CC1Nc2nc(NC(=O)C(C)(C)C)[nH]c(=O)c2N(C)C1C (configuration not stated)	.	0.53	24	73*
O=C(NCCCn1ccnc1)C(=O)NCC1OCCCN1S(=O)(=O)c1ccccc1 (configuration not stated)	0	1.8	0	9
COc1ccc(-c2csc(NC(=O)c3ccccc3NS(=O)(=O)c3ccc(F)c(F)c3)n2)cc1	-0.39	.	.	.
Cc1sc2c(c1C)c(=O)n(-c1cccc(C(F)(F)F)c1)c(=O)n2CC(=O)NCc1ccco1	1.4	1.3	69*	4
O=C1COc2ccc(C(=O)c3ccccc3C(=O)NCc3ccco3)cc2N1	-0.24	0.75	11	5
CC(=O)c1cccc(NC(=O)COC(=O)c2ccc(S(C)(=O)=O)c([N+](=O)[O-])c2)c1	-0.11	.	29	.
O=C(NNC(=O)C1[C@H]2CCCC[C@@H]12)NC1CCCCC1 (some centres not stated)	-0.85	0.27	36	12
CC(C)c1ccc(CNc2nc3nc4c(c(=O)n3[nH]2)CCC4)cc1	-1.6	.	.	.
SMILES	ROMK mod	sdo1 growth	INS promoter inh	Measles CPE
O=C(CCCc1nc2ccccc2s1)Nc1ccc(N2CCOCC2)cc1	-0.41	.	.	.
CN1CCN(c2ncnc3c2[nH]c2ccc(F)cc23)CC1	-0.057	1.4	-9	50*
Brc1ccc(-c2csc(/N=C/N3CCCC3)n2)cc1	-0.74	.	.	.
O=C1c2ccccc2C(=O)N1CC(O)CNc1ccc(Br)cc1 (configuration not stated)	.	-0.14	72*	24
CN1CCN(CCCN(Cc2cccs2)C(=S)Nc2ccc(Cl)cc2)CC1	-0.82	.	.	.
CCn1cc(C2=NC(C)CO2)c2ccccc21 (configuration not stated)	-0.44	0.66	84*	13
Cc1ccc(NC(=O)COc2ccc(Br)cc2C)cc1	0.1	-1.6	32	26*
Cc1ccoc1C(=O)NCc1occc1C(=O)O	.	0.91	.	41*
CCOC(=O)Cc1nn2c(=O)cc(C)nc2s1	.	1.4	-70	46*
CCC1(C)CC(c2csc(N)n2)CCO1 (configuration not stated)	.	0.7	-359	65*
Cn1c(SCC(=O)c2ccccc2)nnc1C1CC1	0.5	0.09	.	3
O=C(Cn1nc(-c2cccc([N+](=O)[O-])c2)c2ccccc2c1=O)Nc1cccnc1	0.75	0.18	-20	7
CC(C)NC(=O)C(OC(=O)c1ccccc1)C(OC(=O)c1ccccc1)C(=O)O (configuration not stated)	.	0.65	-16	27
Cc1ccc(C)c(SCC(=O)NC(=O)Nc2ccc3c(c2)OCCO3)c1	-1.1	-0.24	80*	7
CC1(C)COC(c2coc3ccccc3c2=O)OC1	.	0.37	100*	5
CCn1cnc2sc(C(=O)Oc3ccc(Br)cc3)c(C)c2c1=O	.	.	0	.
Cc1nc(CCNC(=O)Cc2ccc(Cl)cc2)cs1	.	1.7	.	39*
Cn1c(Cc2ccccc2)nnc1SCc1ccc(C(=O)O)cc1	0.47	0.56	75*	10
Cc1c(C(=O)O)sc(=S)n1-c1ccc(Cl)cc1	.	0.48	-29	4
Cc1ccc(/C=C(\C#N)C(=O)NC(C)C)o1	0.022	.	.	.
COc1cccc(CC2(CO)CCCN(Cc3sc(N4CCCC4)nc3Cl)C2)c1 (configuration not stated)	-1	.	.	.
C=CCNC(=O)C1CCN(c2cnccn2)CC1	-0.013	.	.	.
Cc1ccc(S(=O)(=O)NC2=NCN(Cc3cccnc3)CN2)cc1	0.58	0.36	.	6
C=CCn1c(SCC(=O)N2CCc3ccccc3C2)nc2sc(C)cc2c1=O	.	-1.7	-30	33*
COc1ccc(/C=N/Nc2snc(SC)c2C#N)cc1OC	.	1	-8	44*
SMILES	ROMK mod	sdo1 growth	INS promoter inh	Measles CPE
O=c1c2c3c(sc2nc2n1CCC2)CCC3	0.051	0.57	-75	36*
CC(C)(O)C#Cc1ccccc1C(=O)NC(CC(N)=O)C(=O)O (configuration not stated)	0.53	-0.03	-29	65*
Cc1cccc(-n2c(CNC(=O)c3ccc(S(=O)(=O)N4CCCC4)cc3)n[nH]c2=S)c1	1	0.23	-11	36*
Cc1c(/C=N/NC(=O)CNc2ccccc2)c2ccccn2c1C(=O)c1ccccc1	.	-1.1	.	23*
Cc1nccc(-c2ccc(-n3cnc4ccccc43)cc2)n1	1	0.7	.	29*
CC(CN1CCOCC1)OC(=O)c1ccccc1Br (configuration not stated)	.	0.06	.	56*
COc1cc(CNCc2cccnc2)ccc1OCC(=O)NC(C)(C)C	-0.009	.	.	.
COc1ccc(-c2nnn(CC(=O)c3ccc4c(c3)OCCO4)n2)cc1OC	.	0.93	-7	27*

Source: PubChem BioAssay
